Experimental data from PMC5540273 (PLoS ONE, 2017).

Assays:
Details in all cases: concentration: 1 μM, replicates: in singlicate; n = 1
[1] = tested on: T1, RSK4(Kin.Dom.1-N-terminal)
T1 construct: gene RPS6KA6

[2] = tested on: T2, RSK4(Kin.Dom.2-C-terminal)
T2 construct: gene RPS6KA6

S6K1 = tested on: S6K1
SBK1 = tested on: SBK1
SGK2 = tested on: SGK2
SGK3 = tested on: SGK3
SGK = tested on: SGK
SIK2 = tested on: SIK2
SIK = tested on: SIK
SLK = tested on: SLK
SNARK = tested on: T3, SNARK
T3 construct: gene NUAK2

SNRK = tested on: SNRK
SRC = tested on: SRC
SRMS = tested on: SRMS
SRPK1 = tested on: SRPK1
SRPK2 = tested on: SRPK2
SRPK3 = tested on: SRPK3
STK16 = tested on: STK16
STK33 = tested on: STK33
STK35 = tested on: STK35
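Note: KINOMEscan kinase panel screen.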

SMILES | %Inh [1] | %Inh [2] | %Inh (S6K1) | %Inh (SBK1) | %Inh (SGK2) | %Inh (SGK3) | %Inh (SGK) | %Inh (SIK2) | %Inh (SIK) | %Inh (SLK) | %Inh (SNARK) | %Inh (SNRK) | %Inh (SRC) | %Inh (SRMS) | %Inh (SRPK1) | %Inh (SRPK2) | %Inh (SRPK3) | %Inh (STK16) | %Inh (STK33) | %Inh (STK35)
CN(C)CCNS(=O)(=O)c1ccc(-c2ccnc3[nH]ccc23)cc1 [GSK977620] | 25% | 22% | 32% | 47% | 0% | 32% | 4% | 11% | 14% | 71% | 73% | 0% | 6% | 0% | 45% | 0% | 0% | 62% | 66% | 15%
Cc1cccc(Nc2nc(NCCN)ncc2C(N)=O)c1 [GSK1292139] | 21% | 23% | 14% | 72% | 0% | 8% | 9% | 52% | 19% | 32% | 73% | 0% | 40% | 0% | 56% | 18% | 0% | 30% | 73% | 34%
CN(C)CCOc1ccc(-c2cc(-c3ccc(Cl)c(O)c3)c(-c3ccncc3)[nH]2)cc1.Cl.Cl [SB-684387] | 0% | 25% | 6% | 12% | 10% | 20% | 24% | 27% | 4% | 98% | 9% | 9% | 92.2% | 3% | 0% | 30% | 0% | 14% | 0% | 0%
CNc1nccc(-c2ccc3c(N)n[nH]c3c2)n1 [GSK2206003] | 59% | 24% | 0% | 36% | 6% | 38% | 36% | 9% | 0% | 69% | 35% | 0% | 19% | 11% | 68% | 5% | 31% | 34% | 0% | 0%
Cn1cc(-c2ccc3c(c2)CCN3C(=O)Cc2cc(F)cc(F)c2F)c2c(N)ncnc21 [GSK2634140] | 0% | 0% | 17% | 16% | 4% | 0% | 0% | 0% | 8% | 60% | 28% | 8% | 10% | 0% | 34% | 0% | 0% | 0% | 0% | 0%
Cl.O=C(Nc1ccc(Oc2ccc3[nH]c(NC(=O)c4ccco4)nc3c2)cc1)Nc1cc(C(F)(F)F)ccc1F [GW683134] | 0% | 13% | 45% | 3% | 14% | 0% | 0% | 0% | 0% | 83% | 0% | 0% | 23% | 0% | 51% | 0% | 100% | 0% | 76% | 6%
COc1cccc(C2=C(Nc3cccc(O)c3)C(=O)NC2=O)c1 [SB-390771] | 0% | 37% | 11% | 4% | 0% | 16% | 0% | 3% | 0% | 69% | 0% | 0% | 0% | 0% | 2% | 0% | 13% | 100% | 0% | 0%
COc1ccc(C)c(Nc2ccnc(Nc3ccc(-c4cnc[nH]4)cc3)n2)c1.Cl [GW784041] | 0% | 0% | 0% | 0% | 0% | 12% | 0% | 71% | 28% | 70% | 0% | 0% | 86% | 0% | 32% | 0% | 30% | 15% | 0% | 12%
Cc1ccc(NC(=O)c2ccc(Cl)c(Cl)c2)cc1-c1ccc(C(=O)Nc2ccncc2)cc1 [GSK1398460] | 0% | 23% | 0% | 15% | 0% | 14% | 0% | 9% | 8% | 29% | 9% | 0% | 23% | 0% | 34% | 0% | 14% | 14% | 0% | 0%
